Screens deposited in PubChem by several laboratories.
MCL1 BIM primary: disrupts human MCL1 binding to BIM-BH3 peptide | AID 2057 | 320,000 tested, 0.68% active | GST-MCL1 / FITC-Bim-BH3 fluorescence polarization | Q07820 | inhibition, % at 10.9 µM;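 active means inhibition above the mean inhibition of all tested compounds plus 3 SD, set per campaign, cut at about 40% in these data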;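 further: higher means more loss of mP so more displacement of Bim peptide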
MEX-5 binding: C. elegans MEX-5 TCR-2 RNA binding activity | Q9XUB2 | MEX-5/FITC-TCR2 RNA binding, fluorescence polarization; stronger effect = lower value | activity score (negative = inhibition of binding), % at 10 µM | 300,000 tested, 0.38% active;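 active means inhibition past about -25% in most replicates, and total fluorescence under double the plate's negative control median, limit read from the data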
eLon inh: inhibits E. coli Lon protease. purified E. coli Lon protease, fluorescence polarization. 360,000 tested, 0.42% active. AID 602123. P0A9M0. inhibition, % at 7.94 µM; in the data active means inhibition above about 13%, passing the limit was not always enough
EBV gp42 inh: inhibitors of Epstein-Barr virus glycoprotein 42 | Q1HVG2 | Fluorescence polarization binding assay, mP read-out | inhibition, % (tested at 21.74 µM) | 220,000 tested, 0.42% active | AID 1085; in the data active means inhibition above about 50%
GLD-1 RNA inh: GLD-1-TGE RNA interaction inhibition (C. elegans); inhibition, % at 5.96 µM; 320,000 tested, 0.44% active; purified GLD-1 + fluorescein TGE RNA, fluorescence polarization; AID 2280; Q17339;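 active means percent inhibition above a per-plate cutoff, the plate mean of test compounds plus 3 SD, cut at about 30% in these data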
Target sequence (Q17339 whole entry, looked up): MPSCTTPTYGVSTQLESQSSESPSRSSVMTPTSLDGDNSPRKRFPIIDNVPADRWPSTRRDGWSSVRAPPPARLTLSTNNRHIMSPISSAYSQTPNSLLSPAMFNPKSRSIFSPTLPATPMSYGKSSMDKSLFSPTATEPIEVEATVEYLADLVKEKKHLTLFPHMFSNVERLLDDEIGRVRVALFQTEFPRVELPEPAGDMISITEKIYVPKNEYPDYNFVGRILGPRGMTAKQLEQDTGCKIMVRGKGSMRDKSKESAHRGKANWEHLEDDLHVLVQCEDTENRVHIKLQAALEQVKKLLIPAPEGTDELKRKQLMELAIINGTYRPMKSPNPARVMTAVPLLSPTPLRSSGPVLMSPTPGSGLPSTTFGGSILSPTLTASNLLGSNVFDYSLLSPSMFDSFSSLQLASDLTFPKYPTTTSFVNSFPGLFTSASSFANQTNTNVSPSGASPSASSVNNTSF
BCLXL inh: Bcl-xL (human) inhibition | Q07817 | GST-Bcl-xL / FITC-Bim BH3 peptide fluorescence polarization | inhibition, % at 10.9 µM | 320,000 tested, 0.7% active | AID 2129;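 active means inhibition above the mean of all tested compounds plus 3 SD, cutoff set per campaign, cut at about 30% in these data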;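 further: inhibitors lower millipolarization by displacing the labeled peptide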
BCLXL inh confirm: counter-screen for MCL1 inhibitors: confirmation of human Bcl-xL inhibitors; AID 2166; GST-Bcl-xL / FITC-Bim BH3 peptide FP binding; 1,700 tested, 54% active; shares compounds with MCL1 BIM primary; inhibition, % at 10.9 µM;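 active means inhibition above a cutoff equal to the mean inhibition of all tested compounds plus 3 SD, cut at about 30% in these data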
MCL1 inh confirm: MCL1-BIM-BH3 interaction inhibition, confirmation. shares compounds with MCL1 BIM primary. GST-MCL1 / FITC-Bim-BH3 fluorescence polarization. inhibition, % at 10.9 µM. 1,700 tested, 61% active. AID 2168;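 active means inhibition above the average of all tested compounds plus 3 SD, cut at about 40% in these data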
A number is an active result; – = inactive; · = not tested or not shown. Hits are enriched below; roughly 1.5% of the tested compounds scored in any of these assays.

SMILES	MCL1 BIM primary	MEX-5 binding	eLon inh	EBV gp42 inh	GLD-1 RNA inh	BCLXL inh	BCLXL inh confirm	MCL1 inh confirm
CCn1nc(C(=O)Nc2ccc(S(=O)(=O)Nc3ncccn3)cc2)c2ccccc2c1=O	–	–	–	–	–	–	·	·
Cc1ccc(CNC(=O)CCCn2c(=O)c3ccccc3n(CC(=O)NC3CCCC3)c2=O)cc1	–	–	–	–	–	–	·	·
Cc1cc(NC(=O)C(C)Oc2ccc(C(C)(C)C)cc2)no1 (stereo not given)	–	–	–	·	–	–	·	·
COc1cc(Cl)c(C)cc1NC(=O)CSc1sc2c(O)cc(=O)[nH]c2c1C#N	42.7	–	–	·	–	–	–	–
c1coc(Cn2nnnc2CN2CCN(C3CCCC3)CC2)c1	40.4	–	–	–	–	–	–	–
OC(c1ccc(Cl)c(F)c1)c1ncc(-c2ccccc2C(F)(F)F)[nH]1 (stereo not given)	·	·	–	·	·	·	·	·
CN(CCCNC(=O)c1cn(C)c2ccc(S(=O)(=O)N(C)C)cc2c1=O)c1ccccc1	–	–	–	–	–	–	·	·
COC(=O)CCC(C)C1CCC2C3CCC4CC(O)CCC4(C)C3=CC(=O)C12C (stereo not given)	·	·	–	·	·	·	·	·
COC(=O)c1ccc(C(=O)Nc2ccc(N)cc2N)cc1	76.5	–	–	–	–	76.3	–	–
CC1(C)CC(=O)c2cnc(NCC3CCCO3)nc2C1 (stereo not given)	–	–	–	–	–	–	·	·
Cc1cccn2c(=O)c(C=O)c(N3CCN(c4ccccc4)CC3)nc12	59.7	–	–	–	–	37.1	39.0	48.6
O=C(O)c1ccc(CNS(=O)(=O)c2ccc(Oc3ccccc3Cl)cc2)cc1	–	–	–	·	–	–	·	·
N#CC1=C(N)n2c(s/c(=C\c3ccco3)c2=O)=C(C#N)C1c1ccco1 (stereo not given)	55.3	–	–	–	–	43.5	104.0	149.7
Cn1cc(/C=C2\SC(=O)NC2=S)c2ccccc21	59.5	–	–	71.6	–	62.0	74.3	81.9
COc1ccc(OC)c(NC(=O)COC(=O)c2cc3c(s2)CCC3)c1	56.6	–	–	–	–	–	–	43.4
O=C(O)C1=C[C@H](c2coc3ccccc3c2=O)C[C@H](OCCCCO)O1	59.4	–	–	–	–	–	–	–
Cc1cc(-n2c(=O)c(C#N)cc3c(=O)n4ccccc4nc32)no1	55.7	–	–	–	–	43.1	44.9	57.9
Cc1cc(=O)oc(C)c1C(=O)Nc1ccc2ncccc2c1	96.8	–	–	72.1	–	99.6	78.9	82.2
COCCCNC(=O)/C(C#N)=C/c1c(N2CCN(c3ccccc3)CC2)nc2c(C)cccn2c1=O	98.5	–	–	·	–	91.4	37.1	40.8
COc1ccc2nc3ccccc3nc2c1NC(=O)c1ccc(Cl)cc1	104.5	-31.2	–	–	–	49.5	81.5	105.0
Cc1cccc(NC(=O)CSc2nc3ccccc3c(=O)n2C)c1C	·	·	–	·	·	·	·	·
Cc1cc(/C=C\c2ccc3cc(N(C)C)ccc3[n+]2C)c(C)n1-c1ccccc1	132.0	·	–	·	139.1	53.5	40.8	101.4
CN(C)c1nc(-c2cn(CCC#N)c3ccccc23)cs1	68.7	–	–	·	34.4	65.2	34.4	49.0
O=C1C=C(c2ccccc2C(F)(F)F)C[C@@H](c2ccc3c(c2)OCO3)C1	–	·	–	·	–	–	·	·
O=C(c1cc(-c2ccco2)nn1-c1cccc(Cl)c1)N1CCCCC1	69.6	–	–	–	–	–	–	65.3
SMILES	MCL1 BIM primary	MEX-5 binding	eLon inh	EBV gp42 inh	GLD-1 RNA inh	BCLXL inh	BCLXL inh confirm	MCL1 inh confirm
O=[N+]([O-])c1ccc2nc(-c3ccc(OC(F)F)cc3)cn2c1	93.5	–	–	–	–	–	–	–
O=C1NC(=O)[C@@H]2C3c4ccccc4C=CN3[C@H](C(=O)c3cccs3)[C@H]12 (stereo not given in full)	124.3	-53.2	·	88.4	101.5	122.6	61.2	87.3
CCCCNC(=O)CCn1nc(-c2ccc(C)cc2)c2ccccc2c1=O	–	–	–	·	–	–	·	·
Cn1cnnc1Sc1nc2ccccc2nc1NS(=O)(=O)c1ccccc1	–	–	–	–	–	–	·	·
O=C(NNC1=Nc2cccc3cccc1c23)c1ccc(Br)cc1	41.5	–	–	60.2	–	–	57.1	80.5
Cc1ccccc1C1C(C#N)=C2N=C(N)c3c(sc4c3CCCCC4)N2C2=C1C(=O)CCC2 (stereo not given)	66.9	–	–	–	48.7	61.4	53.5	68.1
COc1ccc(-n2cc(CNCC3CCOCC3)c(-c3cccc(F)c3)n2)cc1	–	–	–	–	–	–	·	·
N#Cc1c(SCC(=O)Nc2nncs2)sc2c(O)cc(=O)[nH]c12	69.9	–	–	·	–	34.3	–	53.4
COc1cc(S(=O)(=O)Nc2ccc(C(=O)NCC(=O)O)cc2)ccc1NC(C)=O	–	–	–	–	–	–	·	·
COCCCNC(=O)CC1Oc2ccccc2NC1=O (stereo not given)	–	–	–	–	–	–	·	·
CC(=O)NN1C(=O)/C(=C/c2ccc(Br)o2)SC1=S	45.2	–	–	–	–	–	–	–
NNC(=O)c1nc2ccccc2s1	·	·	–	·	·	·	·	·
COc1ccc(/C=C/C2=CCN(Cc3ccc(OC)cc3)CC2)cc1	–	–	–	–	–	–	·	·
Cc1ccnc(Nc2nc(-c3ccc(O)c(O)c3)cs2)c1	41.8	–	–	·	–	–	36.0	42.0
Cc1ccnc(NC(=O)CNC(=O)c2ccc(C)s2)c1	–	–	–	·	–	–	·	·
COC(=O)C1=C(CSc2nc3c(cc2C#N)CN(C)CC3)OC(N)=C(C#N)C1c1ccc(F)cc1 (stereo not given)	74.0	–	–	–	–	57.8	–	–
CCCCCn1c(N)c(-c2nc3ccccc3s2)c2c([N+](=O)[O-])nn(CC)c(=O)c21	–	–	–	–	–	–	·	·
CC(C)C1Nc2ccc(C(=O)O)cc2C2C=CCC21 (stereo not given)	82.2	-54.5	–	–	–	48.5	36.5	48.2
Cc1cccc(-n2ccnc2SCC(=O)Nc2nccs2)c1	–	–	–	–	–	–	·	·
O=C1NC(=S)S/C1=C\c1ccc2ccccc2c1	–	–	–	·	–	–	·	·
CC(C)(C)c1nc2ccccc2[nH]1	–	–	–	–	–	–	·	·
